# Bioassay records from PubChem BioAssay.
# Glioma ERSR ind – qHTS for Inducers of the Endoplasmic Reticulum Stress Response (ERSR) in Human Glioma: qHTS; U87-MG GRP78 promoter luciferase reporter, 16 h; Potency, µM, for inactives: at the highest dose activation, actives largely listed as activators; 420,000 compounds, 0.02% hits; AID 602332, 2012; also: potency is read from the fitted curve at half-maximal effect; series mostly up to about 76 µM; % of control where 0% means no effect; nearly all actives have a fitted effect of over 35% in size
#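 Stably transfected U87-MG human glioma cells carrying a GRP78-based luminescent sensor were seeded at 1000 cells/well, pin-dosed with compounds and incubated 16 h. Luciferase reagent was then added, and end-point luminescence was read after 10 min at room temperature.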
# TSG101-PTAP inh – qHTS Assay for Iinhibitors of HIV-1 Budding by Blocking the Interaction of PTAP/TSG101; Tumor susceptibility gene 101 protein (Homo sapiens), Q99816; Fluorescence polarization, FITC-PTAP peptide / Tsg101 binding; Potency, µM (titrated, usually from 115 µM), inactives show at the highest dose activity change, negative = inhibition, hits mostly inhibitors; 340,000 tested, under 10 active; AID 493005, 2010; active = well fitted inhibition curve with a large enough effect in the main read-out, with a control signal flat, not every such curve was filed as active; inconclusive = small, poorly fitted or top-dose-only effect, or effect the other way, or a change in a side signal; inactive = no such curve, though single readings can be large or run the other way; also: potency is read from the fitted curve at half-maximal effect; % of control where 0% means no effect
# Target sequence (Q99816 whole entry, looked up): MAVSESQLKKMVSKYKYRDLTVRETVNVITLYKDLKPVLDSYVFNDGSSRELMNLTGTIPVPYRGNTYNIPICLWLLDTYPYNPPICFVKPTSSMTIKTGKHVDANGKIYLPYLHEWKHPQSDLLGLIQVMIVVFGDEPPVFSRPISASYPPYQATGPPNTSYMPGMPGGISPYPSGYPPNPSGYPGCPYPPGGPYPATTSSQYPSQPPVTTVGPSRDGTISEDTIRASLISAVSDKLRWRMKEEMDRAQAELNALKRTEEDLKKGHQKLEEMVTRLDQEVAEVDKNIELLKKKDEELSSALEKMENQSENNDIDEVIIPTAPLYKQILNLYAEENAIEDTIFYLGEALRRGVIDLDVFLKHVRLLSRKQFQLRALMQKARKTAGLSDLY
#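 Tsg101 binding domain (10 uM final) was mixed with compound and a FITC-labeled PTAP peptide (50 nM final) in HEPES pH 7.5 buffer with NaCl, Tween 20, EDTA and TCEP; fluorescence polarization was read after 20 min at r.t.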
# Nrf2 inh – Nrf2 qHTS screen for inhibitors | A549 ARE-Fluc reporter, luciferase luminescence, 18-24 h | 360,000 compounds, 2.1% hits | Potency, µM (highest dose often 46 µM), inactives show at the top dose activity change, negative = inhibition, most hits filed as inhibitors | AID 504444, 2011; also: potency is read from the fitted curve at half-maximal effect; % is scaled to controls: 0 for no effect and ±100 for the full control effect; nearly all actives have a fitted effect of over 60% in size
#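 Two sequential reads on A549 ARE_Fluc cells exposed to compound for 18-24 h: a CellTiter-Fluor fluorescence read for viability, then a luciferase luminescence read for Nrf2/ARE activity.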
# miR-21 reporter – qHTS Assay for Modulators of miRNAs and/orActivators of miR-21 | HeLa miR-21 FLuc reporter, luciferase, 48 h | 340,000 tested, under 10 active | Potency, µM (doses to about 38.3 µM), for inactives: top-dose activity change, positive = activation, usual class: activators;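 also: % of control where 0% means no effect; miR-21 action dims this reporter so a rising signal means less miR-21 action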
#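 Using DMEM plus 10% FBS, HeLa miR-21-FLuc cells are incubated with test compounds (final up to about 40uM) for 48 hours; firefly luciferase signal is then imaged following reagent-mediated lysis.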
# A549 viability – Nrf2 qHTS screen for inhibitors: counterscreen for cytotoxicity | A549 ARE-Fluc cells, CellTiter-Fluor viability, 18-24 h | Potency, µM (top dose mostly 46 µM), for inactives: at the highest dose activity change, negative = cytotoxicity, hits mostly inhibitors | 390,000 compounds, 0.16% hits | AID 504648, 2011; also: potency is read from the fitted curve at half-maximal effect; % is scaled to controls: 0 for no effect and ±100 for the full control effect
#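 A549 ARE-Fluc cells in 5% FBS OPTI-MEM, 5000 cells/well, rested 2 h then exposed to compounds in concentration-response for 18-24 h at 37 °C. Viability by CellTiter-Fluor fluorescence (Ex 405/Em 525) after 30 min; luciferase luminescence (BugLite, 15 min, RT) read afterwards.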
# Nrf2 activator – qHTS of Nrf2 Activators; 410,000 compounds, 0.31% hits; Potency, µM (titrated, usually from 46.1 µM), inactives show at the highest dose activation, most hits filed as activators; AREc32 ARE-luciferase reporter (MCF7-derived line), luminescence, 24 h; also: potency is read from the fitted curve at half-maximal effect; % of control where 0% means no effect; nearly all actives have a fitted effect of over 65% in size
#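 Each well held 1000 AREc32 cells, which were incubated with compound for 24 hr at 37 deg C after overnight attachment, and ARE reporter activity was quantified by firefly luciferase luminescence.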
# Active calls of the source: *; ? = inconclusive; · = no result given; [ ] = another dose, or the depositor's remark. Compounds with a hit are over-represented: about 2.1% of the library has one in this group of screens. Unless noted, calls follow the shape of the dose curve; as a rule, active = well fitted curve in the direction sought with a large enough effect; inconclusive = small, poorly fitted or top-dose-only effect, or another doubt; inactive = no such curve, though single readings can be large; an effect the other way counts as inactive or inconclusive.
SMILES,Glioma ERSR ind,TSG101-PTAP inh,Nrf2 inh,miR-21 reporter,A549 viability,Nrf2 activator
Cc1ccc(Cl)cc1NS(=O)(=O)c1cc2c(cc1Cl)CCC(=O)N2,·,·,-25.0%,·,10.5%,·
COc1ccc(C(=O)NC(C(=O)N2CCN(C/C=C/c3ccccc3)CC2)C(C)C)cc1 (stereo not given),-7.2%,·,·,·,·,-1.1%
CC(C)c1ccccc1NC(=O)COC(=O)c1c2c(nc3ccccc13)CCN(Cc1ccccc1)C2,0.9%,-2.1%,?,26.6%,-17.9%,-2.5%
O=C(/C=C/C=C/c1ccccc1)c1ccco1,21.3%,-0.5%,28.8%,-36.6%,-2.4%,11.2µM*
Cc1onc(-c2ccccc2)c1C(=O)OCC(=O)Nc1ccc(OC(F)(F)F)cc1,-3.2%,-3.8%,23.1µM*,·,-8.3%,0.8%
COc1ccc(CN2CCOc3ccc(CN4CCC(Oc5cccnc5)CC4)cc3C2)cc1C,-5.9%,·,·,·,·,·
CN(C)C(=O)COC(=O)c1ccccc1OCC(=O)Nc1ccc(Br)cc1,-1.9%,·,·,·,·,·
Cc1ccc(CNc2nc(C)c(-c3ccn(CCN4CCOCC4)n3)s2)o1,-3.2%,·,·,·,·,·
Cc1nc2cc(NC(=O)[C@@H]3C[C@@H](Sc4ccccn4)CN3Cc3ccccc3F)ccc2s1,-2.7%,·,·,·,·,·
Cc1ccc(C)c(S(=O)(=O)C(C#N)c2nc3ccccc3nc2N2CC(C)OC(C)C2)c1 (stereo not given),-0.7%,-1.8%,13µM*,-0.4%,·,-0.7%
COc1cc(OC)c(OC)cc1CNC(=O)c1ccc(COc2ccccc2)cc1,-2.4%,-2.3%,16.4µM*,-0.5%,-12.4%,1.0%
O=C(O)c1ccc(Nc2ncc([N+](=O)[O-])cc2[N+](=O)[O-])cc1,-6.3%,-4.8%,-13.2%,0.3%,18.4µM*,4.2%
Nc1cccc(C(=O)OCC(=O)Nc2cccc3c2C(=O)c2ccccc2C3=O)c1,-3.3%,-17.4%,?,-3.0%,-17.1%,2.1%
CCCOc1ccc(/C=C/C(=O)Nc2ccc([N+](=O)[O-])cc2)cc1,-5.2%,-0.9%,23.1µM*,10.6%,-19.8%,2.9%
CC1=NN(c2cccc(C(=O)O)c2)C(=O)/C1=C\C=C\c1ccco1,14.5%,-5.0%,15.5%,-19.1%,-1.5%,?
CC(C)Cn1cc(NC(=O)Nc2cccc(C(F)(F)F)c2)c2ccccc2c1=O,-0.1%,·,23.1µM*,?,-19.7%,2.3%
CCCCOc1ncnc2c1[nH]c1ccccc12,2.9%,2.4%,8.2µM*,-0.4%,?,7.1%
O=C(Cc1nnc(-c2nc3ccccc3[nH]2)o1)Nc1cc(C(F)(F)F)ccc1Cl,·,·,18.3%,·,-2.2%,·
Cc1cccc(OCC(=O)N/N=C/C=C/c2ccco2)c1,?,-0.1%,12.1%,9.0%,-1.2%,22.4µM*
CC1CCCN(S(=O)(=O)c2ccc(C(=O)Nc3nnc(-c4ccccn4)o3)cc2)C1 (stereo not given),-2.2%,-5.9%,13µM*,-0.1%,0.1%,2.1%
Cc1ccc(C(=O)Nc2nnc(-c3ccco3)o2)cc1,-10.6%,-3.9%,3.2%,-51.4%,12.9%,1.9%
S=C(NCc1ccc(Cl)cc1)Nc1ccncc1,-2.9%,-5.5%,13µM*,16.8%,-4.9%,-0.1%
O=c1c2cn[nH]c2nc(SCc2ccc3c(c2)OCCO3)n1-c1ccccc1,-6.9%,-2.2%,20.6µM*,-4.9%,-15.6%,2.6%
Cc1c(NC(=O)Cn2[nH]c(=O)c3ccccc3c2=O)c(=O)n(-c2ccccc2)n1C,-2.9%,-1.1%,·,-2.7%,-2.1%,0.2%
CCN(CC)CCNCC1C(=O)O[C@@H]2C[C@@]3(C)CCC[C@H](C)C3=C[C@H]12 (stereo not given in full),-8.7%,-2.9%,-11.2%,16.0%,0.9%,11.2µM*
SMILES,Glioma ERSR ind,TSG101-PTAP inh,Nrf2 inh,miR-21 reporter,A549 viability,Nrf2 activator
COc1ccc(NS(=O)(=O)c2ccc(N3CCOCC3)c(NC(=O)c3ccc(F)cc3)c2)cc1,-4.8%,0.1%,9.2µM*,-6.6%,-9.5%,-0.3%
COc1cccc(NC(=O)COC(=O)c2c3c(nc4ccccc24)CCC(C)C3)c1 (stereo not given),-4.5%,-20.2%,16.4µM*,25.3%,?,-2.7%
Cc1ccc(C(C(=O)NCC2CCCO2)N(Cc2ccccc2)C(=O)c2ccc(-c3ccccc3)[nH]2)o1 (stereo not given),-3.5%,-2.1%,?,18.7%,?,0.2%
CCc1cccc(NS(=O)(=O)c2ccc3c(c2)NC(=O)C(C)S3)c1 (stereo not given),-6.1%,-5.7%,16.4µM*,18.2%,-1.2%,0.0%
O=C(C[N+]12CN3CN(CN(C3)C1)C2)c1ccc(Cl)cc1,1.2%,·,·,·,·,·
CCN(Cc1ccccc1)c1ccc(/C=N/NC(=O)c2cccc(S(=O)(=O)N3CCOCC3)c2)cc1,-2.8%,2.7%,11.6µM*,?,-21.7%,2.8%
Oc1ccc(CNc2ccc(F)cc2Cl)c2cccnc12,·,·,?,·,-16.7%,·
COc1cc(C=O)ccc1OCCCOc1ccccc1C(=O)O,0.6%,-2.4%,8.2µM*,?,10.7%,-2.1%
Cc1cnc(SCC2CCCO2)nc1C1CCCN(C(=O)C2=NNC(=O)CC2)C1 (stereo not given),-1.9%,·,·,·,·,·
COc1ccc(OC)c(-c2csc(NC(=O)Cn3[nH]c(=O)c4ccccc4c3=O)n2)c1,-5.5%,0.9%,10.3µM*,-9.2%,-16.6%,2.5%
O=C(Nc1cccnc1Cl)c1ccc(Cl)c([N+](=O)[O-])c1,-1.1%,0.1%,1.4%,-1.6%,-6.1%,0.0%
CC(=O)N(C)c1ccc(OCC(O)Cn2c3ccc(Cl)cc3c3cc(Cl)ccc32)cc1 (stereo not given),-6.2%,4.3%,20.6µM*,-6.4%,?,-1.5%
S=c1nc(-c2ccccc2)oc2c1CCCC2,4.8%,-0.3%,?,-54.2%,2.0%,11.2µM*
Cc1cccc(N2CCN(C(=O)Cn3nc(Cc4cccnc4)c4ccccc4c3=O)CC2)c1C,-3.5%,·,16.4µM*,?,-9.0%,-1.4%
CCn1c(-c2ccccc2F)nc2cc(C(=O)NCc3ccc(C)o3)cc(NC(C)=O)c21,-5.8%,·,·,·,·,·
O=C(Cc1cccs1)N/N=C/C=C\c1ccco1,5.3%,-2.0%,?,8.7%,-4.6%,11.2µM*
CC(C)Cc1ccc(CN2CCCC(NC(=O)c3ccoc3)C2)cc1 (stereo not given),-4.4%,-0.3%,-9.5%,20.0%,-10.5%,0.9%
